The entries come from a sample that favours hits as a whole.
Dicer processing: inhibitors of Dicer pre-microRNA processing, primary screen, biochemical, cat-ELCCA, chemiluminescence; Endoribonuclease Dicer (Homo sapiens), Q9UPY3; cat-ELCCA pre-miR-21 Dicer processing; active compounds read high; z-score at 25 µM; 47,000 tested, 6% active; in the data active = z-score above about 3, passing the limit was not always enough;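 also: plate controls were vehicle for no effect and no enzyme for full effect; higher signal means more uncleaved substrate so more Dicer inhibition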
Numbers without * were called inactive.

SMILES	Dicer processing
c1cncc(-c2nc3ccc(Oc4ccc5nc(-c6cccnc6)[nH]c5c4)cc3[nH]2)c1	0.1
CCOC(=O)c1ccc(N2CC3CCCCN3C2c2cccc(OC)c2O)cc1 (stereo unspecified)	-0.3
Cc1nc(C(F)(F)F)ccc1C(=O)N1CCSCC1	-0.12
COc1ccc(NS(=O)(=O)c2ccc(NS(=O)(=O)c3ccc(Cl)cc3)cc2)cc1	-0.09
CC(C)CSc1nc2ccccc2n1CC(=O)O	3.21*
Cc1cc(N=CNOC(=O)c2nn(-c3ccccc3)nc2C)no1	-0.95
NC(=O)c1sc(=S)n(-c2ccc(Cl)cc2)c1N	0.06
N/C(=N\S(=O)(=O)c1cc(C(F)(F)F)cc(C(F)(F)F)c1)c1ccccc1	0.93
COc1ccc(C2CC(=O)c3cnc(NC4OC(=O)c5ccccc54)nc3C2)cc1OC (stereo unspecified)	-1.26
CCCCNC(=O)NS(=O)(=O)c1cc(Cl)sc1Cl	-0.78
COC(=O)C1=C(C)NC2=C(C(=O)CC(C)(C)C2)C1c1ccccc1OC (stereo unspecified)	2.81
O=C(c1ccc(Cl)cc1)c1c(O)cc(-c2ccc(Cl)cc2)oc1=O	2.65
COc1ccc(OC(=O)c2c(C)nn(-c3ccccc3)c2C)cc1	0.4
COc1cccc2c1OC(c1cccc(F)c1)N1N=C(c3ccccc3O)CC21 (stereo unspecified)	6.97*
O=C(O)[C@H]1CCCCN1C(=O)OCC1c2ccccc2-c2ccccc21	1.13
Cc1cc(=O)oc2cc(NS(=O)(=O)c3cccs3)ccc12	-1.83
Cc1ccc2nc(C3C(=O)c4ccc(O)cc4C3=O)cc(C)c2c1 (stereo unspecified)	3.69*
CCOc1ccc(/C=C/c2nc(-c3ccc(OC)c(OC)c3)no2)cc1OCC	5.15*
O=C(Cn1nnc(N2CCCC2)n1)c1ccc(Cl)cc1	-0.79
CN(CCOC(=O)C(C)(C)C)c1nc2cc(Cl)ccc2s1	-1.84
CC1CCN(C(=O)CCCC(=O)O)CC1	0.92
O=C1C(=O)N(CCCN2CCOCC2)C(c2ccccc2)/C1=C(\O)c1ccc(Br)cc1 (stereo unspecified)	2.31
C=CCSc1nnc2c3ccccc3n(CC=C)c2n1	3.24*
Cc1ccc(SCc2ccccc2-c2nc3ccccc3[nH]2)cc1	-1.35
Cn1c(=O)c2c(nc(NCCc3ccccc3)n2Cc2ccccc2F)n(C)c1=O	-0.97
SMILES	Dicer processing
c1ccc(-c2nc3ccc(Oc4ccc5nc(-c6ccccn6)[nH]c5c4)cc3[nH]2)nc1	-2.26
CCn1c(SC)nc2ccccc2c1=O	0.15
CCN(CC)CCCC(C)Nc1nc(C)nc2ccccc12 (stereo unspecified)	4.34*
Nc1ncn(C(=O)c2ccccc2)n1	4.55*
COc1cc2c(cc1OC)-c1c(C#N)c(-c3ccc(C)cc3)c(C(=O)c3cccs3)n1CC2	6.22*
Cc1ccc2cc3c(nc2c1)N(c1ccccc1)CC3	-2.48
COc1ccc(-c2noc(-c3cccs3)n2)cc1	3.91*
Cc1nn(-c2ccccc2)c2nc(OCC(=O)c3ccccc3)c(C#N)c(-c3ccc([N+](=O)[O-])cc3)c12	-1.87
CCOC(=O)C1=C(C)NC2=C(C(=O)CC(C)(C)C2)C1c1ccc(OC(C)=O)c(OC)c1 (stereo unspecified)	1.62
Cc1cc(-c2ccccc2)nc2oc(-c3nnc(SCc4ccc(Cl)cc4)n3C)c(N)c12	0.71
Cc1onc(-c2ccccc2)c1-c1nc(CSc2nc3ccccc3[nH]2)no1	0.38
Cn1c(-c2ccccc2)cnc1NCc1cc(Br)ccc1F	1.15
Cc1ccc(C(=O)NC(=O)c2ccccc2O)cc1	-0.87
O=C1c2ccccc2C(=O)N1CC1CN(CC(O)C(F)(F)F)CCO1 (stereo unspecified)	0.07
COC(=O)c1cn(CCOc2ccccc2)c2ccccc12	3.06*
COc1ccc(Oc2sccc2[N+](=O)[O-])cc1	0.72
Cc1ccc(-c2csc(=N)n2-c2ccccc2)cc1	13.2
O=c1c2cc(-c3ccccc3)sc2ncn1Cc1ccccc1Cl	-2.34
O=c1c2ccccc2sc2ccc(C(F)(F)F)cc12	-0.22
Cc1nn2c3c(cnc2c1-c1ccc(F)cc1)C(=O)CC(c1cccs1)C3 (stereo unspecified)	4.17*
O=C(O)c1ccccc1C(=O)c1ccc(F)cc1	3.13*
Cc1cc2nc(SCC(=O)C(C)(C)C)[nH]c2cc1C	1.91
Cc1c(Cl)cccc1Nc1n[nH]c(=S)s1	0.45
CCOc1ccc(S(=O)(=O)Nc2cnc3ccccc3c2)cc1	-2.77
Cc1cc(F)ccc1S(=O)(=O)Nc1c(C)n(C)n(-c2ccccc2)c1=O	-0.46
SMILES	Dicer processing
O=C(CN1CCOCC1)N1c2ccccc2CCc2ccccc21	2.63
CN1CCc2c(sc3c2C(=O)NC(/C=C/c2ccc4c(c2)OCO4)N3)C1 (stereo unspecified)	0.14
O=C(O)CCC(=O)NCCC1=CCCCC1	0.69
CN(C)c1ccc2c3c(cccc13)C(=O)N(c1ccccc1)C2=O	3.38*
O=C(Nc1cccnc1)C1CC(c2cccc(Br)c2)=NO1 (stereo unspecified)	11.5
O=C(Nc1nc2ccccc2n1CCN1CCOCC1)C1CCCCC1	2.99
COc1ccc(Br)c(C(=O)/C(C#N)=C/c2cccs2)c1	0.78
Cc1ccccc1NCc1c(C#N)c2ccccc2n1C	3.49*
O=C(COC(=O)CN1C(=O)C(=O)c2ccccc21)NCc1ccco1	1.35
Cc1cccc(N=Nc2c(O)ccc3ccccc23)c1	2.17
O=C(Nc1ccc2c(c1)OCO2)c1cnn2c(C(F)(F)F)cc(-c3ccco3)nc12	-0.3
Cc1csc2c(N3CCOCC3)ncnc12	-0.09
COc1ccc(S(=O)(=O)N2CCN(Cc3ccc4c(c3)OCO4)CC2)cc1	7.99
COc1cc(C2NC(=O)c3c(sc4c3CCCC4)N2)cc(Br)c1OC (stereo unspecified)	4.14*
O=C(NCc1ccc2c(c1)OCO2)Nc1ccc(OCc2ccccc2)cc1	0.45
O=S(=O)(Cc1ccccc1)Nc1ccncc1	-0.38
CCOc1ccc2[nH]c(C)c(CN3CCCC3)c(=O)c2c1	0.61
CC1C(c2ccccc2)OCCN1CN1C(=O)c2ccccc2C1=O (stereo unspecified)	3.71*
O=C1/C(=C/c2ccco2)COC/C1=C\c1ccco1	1.39
Cc1nn2c(c1-c1ccccc1)N=C(c1ccco1)CC2c1ccco1 (stereo unspecified)	3.31*
CN(CCc1ccccn1)Cc1ccccn1	-1.03
COc1cc2c(cc1OC)C(/C=C1\SC(C(=O)c3cccs3)=NN1c1ccc(C)cc1)=NCC2	0.72
CCCCOC(=O)C1=C(C)NC2=C(C(=O)CCC2)C1c1ccccc1OC(C)C (stereo unspecified)	-1.1
COC(=O)C1=C(C)Nc2[nH]c(=O)[nH]c(=O)c2C1c1ccc(Br)cc1 (stereo unspecified)	1.18
COc1ccc(NC(=O)c2ccc([N+](=O)[O-])o2)cc1	1.89
SMILES	Dicer processing
Cc1ccc(C2c3c(oc4ccccc4c3=O)C(=O)N2c2ccccn2)cc1 (stereo unspecified)	0.91
C=CCNC(=O)Cc1coc2ccc3ccccc3c12	-1.49
Cc1cc(C)c2c(c1C(=O)Nc1cccc(C(F)(F)F)c1)CC(C)(C)C2=O	-0.63
CCOc1ccc(NC(=O)c2c(N)sc3c2CCC(C(C)(C)C)C3)cc1 (stereo unspecified)	-1.56
COC(=O)c1ccc(CNC(C)(C)C)o1	1.8
CCOc1cccc(=O)c2c(C)n(-c3ccc4c(c3)OCO4)c(C)c12	-1.04
CCC(C)OC(=O)C(C)Oc1ccc2c(=O)c(Oc3ccc(C)cc3)coc2c1 (stereo unspecified)	4.2*
C=CCOc1ccc2oc(-c3ccc(OC)cc3)cc(=O)c2c1	1.02
C=CCSc1nnc(-c2ccc(C(F)(F)F)nc2C)o1	-0.21
